# Laboratory results taken from the antibiotic and cytotoxicity screens of Wong et al. (2023).
# The campaign covered roughly 39,000 compounds. About 500 (1.3%) were called active. For the sample, actives were picked, then their nearest neighbours and some compounds at random.
# Test system: S. aureus RN4220
# Assay: growth inhibition call (relative growth <= 0.2)
# Settings: 50 µM
row,Structure (SMILES),growth inhibition call
1,CNC[C@H]1OCCCC[C@@H](C)Oc2ccc(NC(=O)Nc3ccc(C(F)(F)F)cc3)cc2C(=O)N([C@H](C)CO)C[C@@H]1C,inactive
2,O=C(O)c1ccc2ccccc2c1,inactive
3,C[C@@H]1CN([C@H](C)CO)C(=O)c2cccc(NS(C)(=O)=O)c2O[C@H]1CN(C)Cc1ccc(C(=O)O)cc1,inactive
4,CCn1cc(C(=O)O)c(=O)c2cc(F)c(N3CCN(C)CC3)cc21.CS(=O)(=O)O,active
5,CC(C)(C)NCCCCOc1ccc(Cl)cc1C(C)(C)C,inactive
6,COc1ccccc1CNC(=O)C[C@@H]1CC[C@@H]2[C@H](COC[C@H](O)CN2C(=O)Nc2ccc(Cl)cc2)O1,inactive
7,CC[C@H]1OC(=O)[C@H](C)[C@@H](O[C@H]2C[C@@](C)(OC)[C@@H](O)[C@H](C)O2)[C@@H](C)[C@@H](O[C@H]2O[C@H](C)C[C@H](N(C)C)[C@H]2O)[C@](C)(O)C[C@@H](C)C(=O)[C@H](C)[C@@H](O)[C@]1(C)O,active
8,COc1cccc(CNC(=O)c2cc3c(c(-c4cccc(-c5ccncc5)c4)n2)[C@@H](CCO)N([S@](=O)C(C)(C)C)C3)c1,inactive
9,COc1ccc2c3c([nH]c2c1)[C@@H](CO)N(C[C@]13CCN(CC1)CC1CCCC1)C(=O)Nc1cccc(c1)F,inactive
10,O=C1O[C@H](CO)[C@@H](O)[C@H](O)[C@H]1O,inactive
11,O=C(C[C@@H]1C=C[C@@H](NS(=O)(=O)c2ccc(F)cc2)[C@H](CO)O1)N1CCC(Cc2ccccc2)CC1,inactive
12,O=C(N[C@@H](c1ccc(-c2ccccc2)cc1)c1cnccn1)C1CCN(Cc2ccc(Oc3ccccc3)cc2)CC1,inactive
13,CC(C)=CCc1c2c(c3occ(-c4ccc(O)cc4)c(=O)c3c1O)C=CC(C)(C)O2,inactive
14,C[C@H](CO)N1C[C@H](C)[C@H](CN(C)S(=O)(=O)c2ccc(Oc3ccccc3)cc2)OCc2cnnn2CCCC1=O,inactive
15,C[C@@H]1CN([C@@H](C)CO)C(=O)c2cc(NS(C)(=O)=O)ccc2O[C@H]1CN(C)C(=O)Nc1ccccc1,inactive
16,C[C@@H]1CN([C@@H](C)CO)C(=O)c2cc(NC(=O)Nc3ccc(C(F)(F)F)cc3)ccc2O[C@@H]1CN(C)Cc1ccc2c(c1)OCO2,inactive
17,C[C@H]1CN([C@@H](C)CO)C(=O)c2cc(NC(=O)Cc3ccccc3)ccc2O[C@H]1CN(C)C(=O)Nc1cccc2ccccc12,inactive
18,CC(C)NC(=O)Nc1ccc2c(c1)C(=O)N([C@H](C)CO)C[C@@H](C)[C@@H](CN(C)C(=O)Nc1ccc(C(F)(F)F)cc1)OCCCC[C@@H](C)O2,inactive
19,C[C@@H]1CN([C@H](C)CO)C(=O)c2c(c3ccccc3n2C)-c2ccccc2CO[C@H]1CN(C)Cc1ccc(C(=O)O)cc1,inactive
20,CN1CC2(CCN(C(=O)[C@H]3CCC(=O)N3)CC2)COc2ccccc2S1(=O)=O,inactive
21,CN1C(=O)c2cc(NC(=O)C3CCOCC3)ccc2OC[C@H]2O[C@@H](CC(=O)NCc3ccccc3F)CC[C@H]21,inactive
22,C[C@@H]1CN([C@@H](C)CO)C(=O)c2cc(C#Cc3ccncc3)cnc2O[C@H]1CN(C)S(=O)(=O)c1ccccc1F,inactive

row,Structure (SMILES),growth inhibition call
1,CCO[C@@H]1OC(C(=O)N2CCOCC2)=C[C@H](C2CC2)[C@H]1CCCOC(=O)NCCCCCC(=O)NO,inactive
2,C[C@@H]1CN([C@@H](C)CO)C(=O)c2cccc(NC(=O)C3CC3)c2O[C@H]1CN(C)Cc1ccc(C(=O)O)cc1,inactive
3,NC[C@H]1O[C@H](O[C@H]2[C@@H](O[C@@H]3O[C@H](CO)[C@@H](O)[C@H]3O)[C@@H](O)[C@H](N)C[C@@H]2N)[C@H](N)[C@@H](O)[C@@H]1O,inactive
4,CCOC(=O)c1c(C)cc(O)c(C=O)c1O,active
5,COc1ccc(-n2nc(CCC(=O)N(C)O)cc2-c2ccc(Cl)cc2)cc1,inactive
6,C=CCOC(=O)O[C@H]1[C@@H](OC)O[C@H](COC(=O)NCCCCCC(=O)NO)[C@@H](OC(=O)[C@H](CC=C)Cc2cccc(Br)c2)[C@@H]1OC(=O)[C@H](CC=C)Cc1ccccc1,inactive
7,O=C([C@H]1CCCO1)N1CCNCC1,inactive
8,C[C@@H]1CCCCO[C@@H](CN(C)S(=O)(=O)c2ccc(Cl)cc2)[C@@H](C)CN([C@H](C)CO)C(=O)c2cc(NC(=O)Nc3ccc(C(F)(F)F)cc3)ccc2O1,inactive
9,CC(C)C[C@H]1NC(=O)[C@@H](CCCN)NC(=O)[C@H](C(C)C)NC(=O)[C@H]2CCCN2C(=O)[C@@H](Cc2ccccc2)NC(=O)[C@@H](CC(C)C)NC(=O)[C@@H](CCCN)NC(=O)[C@H](C(C)C)NC(=O)[C@H]2CCCN2C(=O)[C@@H](Cc2ccccc2)NC1=O,inactive
10,COc1cc([C@@H]2c3cc4c(cc3[C@@H](O[C@@H]3O[C@@H]5CO[C@@H](C)O[C@H]5[C@H](O)[C@H]3O)[C@@H]3COC(=O)[C@@H]23)OCO4)cc(OC)c1O,inactive
11,c1ccc(CCNc2ccnc3cc4ccccc4cc23)cc1,active
12,CN1C(=O)c2cc(NS(C)(=O)=O)ccc2OC[C@H]2O[C@@H](CC(=O)N3CCOCC3)CC[C@H]21,inactive
13,C[C@H](CO)N1C[C@H](C)[C@@H](CN(C)Cc2ccc3c(c2)OCO3)Oc2c(NS(=O)(=O)c3cn(C)cn3)cccc2C1=O,inactive
14,O=C1CCC(c2ccc(O)cc2)CC1,inactive
15,COCC#Cc1cnc2c(c1)C(=O)N([C@H](C)CO)C[C@H](C)[C@@H](CN(C)S(=O)(=O)c1cn(C)cn1)O2,inactive
16,O=C(C[C@@H]1C[C@@H]2c3cc(NC(=O)c4ccc5c(c4)OCO5)ccc3O[C@@H]2[C@H](CO)O1)NCc1ccc(Oc2ccccc2)cc1,inactive
17,CN(C)CCCNC(=O)C[C@H]1CC[C@H]2[C@@H](COC[C@@H](O)CN2S(=O)(=O)c2ccc(F)cc2)O1,inactive
18,COc1ccc(NC(=O)N2CCCCN3[C@H](COCCN(C)C)[C@H](c4ccc(C#Cc5ccccc5)cc4)[C@@H]3C2)cc1,active
19,Cn1cnc(CCNC(=O)C[C@H]2CC[C@H]3[C@@H](COC[C@@H](O)CN3C(=O)Nc3ccc(Cl)cc3)O2)c1,inactive
20,Cc1coc2c1C(=O)C(=O)c1c-2ccc2c1CCCC2(C)C,inactive
21,C[C@H]1CN([C@@H](C)CO)C(=O)c2cc(NS(=O)(=O)c3cn(C)cn3)ccc2O[C@@H]1CN(C)S(=O)(=O)c1cn(C)cn1,inactive
22,C[C@@H]1CN([C@H](C)CO)C(=O)c2cccc(NC(=O)Nc3ccc(C(F)(F)F)cc3)c2O[C@@H]1CN(C)C(=O)Nc1ccc(F)cc1,active

row,Structure (SMILES),growth inhibition call
1,CO[C@H](CN(C)C(=O)Nc1ccc(C(F)(F)F)cc1)[C@H](C)CN(Cc1ccccc1Cl)[C@H](C)CO,inactive
2,CCCCCCCCCCCCCCCC[N+](C)(C)Cc1ccccc1.[Cl-],inactive
3,CO[C@@H](CN(C)C(=O)C1CCOCC1)[C@@H](C)CN(C(=O)Nc1ccc(C(F)(F)F)cc1)[C@@H](C)CO,inactive
4,Cc1ccc(S(=O)(=O)N2C[C@@H](O)COC[C@H]3O[C@@H](CC(=O)NCCN4CCCCC4)CC[C@@H]32)cc1,inactive
5,Cc1noc(C)c1NC(=O)Nc1ccc2c(c1)C(=O)N([C@@H](C)CO)C[C@@H](C)[C@@H](CN(C)C(=O)Nc1ccc(C(F)(F)F)cc1)O2,active
6,O=C(/C=C/c1ccc(CNc2ccc([C@H]3O[C@@H](CSc4ccncc4)C[C@H](c4ccccc4)O3)cc2)cc1)NO,inactive
7,Cc1noc(C)c1S(=O)(=O)Nc1ccc2c(c1)CC(=O)N([C@@H](C)CO)C[C@H](C)[C@H](CN(C)S(=O)(=O)c1ccccc1)O2,inactive
8,CC(C)NC(=O)Nc1ccc2c(c1)C(=O)N([C@H](C)CO)C[C@@H](C)[C@@H](CN(C)Cc1ccc(Cl)c(Cl)c1)OCCCC[C@H](C)O2,inactive
9,CON=C(C(=O)N[C@@H]1C(=O)N2C(C(=O)O)=C(CSc3nc(=O)c(O)nn3C)CS[C@H]12)c1csc(N)n1,active
10,O=C(O)CN(CCN(CC(=O)O)CC(=O)O)CC(=O)O,inactive
11,CC(=O)N(C)C[C@@H]1Oc2ncc(C#CC(C)(C)O)cc2C(=O)N([C@@H](C)CO)C[C@@H]1C,inactive
12,Nc1ncnc2c1ncn2[C@H]1O[C@@H](CO)[C@H](O)[C@@H]1O,inactive
13,O=C(N[C@@H](c1ccc(-c2ccccc2)cc1)c1cnccn1)C1CCN(Cc2ccc(Cl)c(Cl)c2)CC1,inactive
14,C[C@H](CO)N1C[C@H](C)[C@H](CN(C)C(=O)Nc2ccc(C(F)(F)F)cc2)Oc2c(NC(=O)Nc3ccc(F)cc3)cccc2C1=O,inactive
15,CC(=O)O[C@H]1C[C@@]2(C)[C@@H](C[C@@H](O)[C@H]3[C@@]4(C)CC[C@@H](O)[C@@H](C)[C@@H]4CC[C@@]32C)/C1=C(\CCC=C(C)C)C(=O)O,active
16,C(=N\n1cnnc1)/c1ccco1,inactive
17,CNC(=O)Cc1ccccc1,inactive
18,CO[C@@H]1CN(C)C(=O)c2cc(NC(=O)CC(F)(F)F)ccc2OC[C@@H](C)N(C(=O)C2CCOCC2)C[C@@H]1C,inactive
19,CN(C)C1C(O)=C(C(N)=O)C(=O)C2(O)C(O)=C3C(=O)c4c(O)ccc(Cl)c4C(C)(O)C3CC12.Cl (centres undefined),inactive
20,C/C=C/c1ccc2c(c1)O[C@H](CN(C)Cc1ccc(C(=O)O)cc1)[C@@H](C)CN([C@H](C)CO)S2(=O)=O,inactive
